Screens deposited in PubChem by several laboratories.
Hits are enriched below; roughly 4% of the tested compounds scored in any of these assays.
FBA Mtb inh – inhibits M. tuberculosis FBA enzyme; P9WQA3; purified M. tuberculosis FBA, fluorescence read-out; inhibition, % at 1 µM; hit rate 2.3% among 360,000; AID 588726; in the data active = inhibition above about 27%;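 note: 0% = vehicle and 100% = reference inhibitor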
Target sequence (P9WQA3 whole entry, looked up): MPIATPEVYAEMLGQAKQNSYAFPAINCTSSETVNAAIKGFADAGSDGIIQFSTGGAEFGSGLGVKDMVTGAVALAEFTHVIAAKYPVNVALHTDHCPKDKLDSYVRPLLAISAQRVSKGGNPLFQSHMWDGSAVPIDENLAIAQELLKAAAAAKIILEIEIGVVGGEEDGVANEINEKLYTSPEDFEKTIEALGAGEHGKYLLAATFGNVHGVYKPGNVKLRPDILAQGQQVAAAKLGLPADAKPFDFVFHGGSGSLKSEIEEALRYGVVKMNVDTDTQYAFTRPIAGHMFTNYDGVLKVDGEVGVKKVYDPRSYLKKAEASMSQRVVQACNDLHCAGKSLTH
Rv3671c protease – inhibits the M. tuberculosis serine protease Rv3671c; P9WHR9; inhibition, % at 5.96 µM; hit rate 0.048% among 320,000; AID 2606; in the data active = inhibition above about 38%;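 note: extracellular domain of Rv3671c used as enzyme; 0% = enzyme with DMSO and 100% = no enzyme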
Mtb UGM inh – inhibitors of M. tuberculosis UDP-galactopyranose mutase. purified UGM, fluorescence polarization probe displacement. inhibition, % at 10 µM. hit rate 0.06% among 320,000; in the data active = inhibition above about 10%, passing the limit was not always enough; inconclusive = no clear call, values can overlap the other calls
RecA intein inh – blocks M. tuberculosis RecA intein splicing; P9WHJ3; cell-free RecA intein splicing, fluorescence; inhibition, % (concentration not given with the values); hit rate 0.75% among 290,000; in the data active = inhibition above about 30%; inconclusive = no clear call, values can overlap the other calls;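 note: 0% = vehicle wells and 100% = reference inhibitor control wells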
GDH-TPI counter – GDH-TPI coupled enzyme inhibition counter-screen. GDH-TPI coupled enzyme counterscreen, NADH absorbance. inhibition, % at 4.8 µM. hit rate 1.2% among 360,000; in the data active = inhibition above about 30%;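 note: 0% = DMSO wells and 100% = wells lacking the enzyme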
Mtb bLac sens – beta-lactam sensitization of Mtb H37Rv; inhibition, % at 25 µM; M. tuberculosis H37Rv growth with meropenem, percent inhibition; hit rate 0.27% among 330,000; call rule not given here;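 note: growth measured after seven days incubation then overnight dye step; 0% = bacteria only wells and 100% = bacteria with antibiotic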
Active calls of the source: *.

For COc1cc2c(cc1OC)-c1cc(OCCN3CCOCC3)nc(=O)n1CC2 the results were FBA Mtb inh active, Rv3671c protease -4, Mtb UGM inh 1, RecA intein inh -11, GDH-TPI counter 32* and Mtb bLac sens 4.
CCC12OC(=N)C(C#N)(C1C)C(C#N)(C#N)C(c1ccccc1)O2 (stereo unspecified) was read as FBA Mtb inh 144*, Rv3671c protease -1, Mtb UGM inh 2, RecA intein inh -54, GDH-TPI counter 17 and Mtb bLac sens 26.
For O=C(NCc1ccco1)c1ccccc1O the results were FBA Mtb inh 10, Mtb UGM inh 0, RecA intein inh -2, GDH-TPI counter -6 and Mtb bLac sens 2.
Screening Cc1ccc(Nc2nc(N)c([N+](=O)[O-])c(N3CCOCC3)n2)cc1C returned FBA Mtb inh -4, Rv3671c protease -13, Mtb UGM inh -2, RecA intein inh 6, GDH-TPI counter 21 and Mtb bLac sens 11.
CC(C)(C)NC(=S)N1CCC(C(=O)c2ccc(Cl)cc2)CC1 was read as FBA Mtb inh -2, Rv3671c protease 0, Mtb UGM inh 1, RecA intein inh 5, GDH-TPI counter 5 and Mtb bLac sens 3.
N#CC(C(=O)Nc1ccc(Cl)c(Cl)c1)=C1Nc2ccccc2N1 was read as FBA Mtb inh 7, Rv3671c protease -19, Mtb UGM inh 1, RecA intein inh -1, GDH-TPI counter 32* and Mtb bLac sens 3.
Screening CC1CCc2sc(-c3n[nH]c(=S)o3)cc2C1 (stereo unspecified) returned FBA Mtb inh active, Rv3671c protease 0, Mtb UGM inh 6, RecA intein inh 4, GDH-TPI counter 15 and Mtb bLac sens 3.
Screening Cc1cccc(CN2CCN(C(=O)CCl)CC2)c1 returned FBA Mtb inh 0, Rv3671c protease -15, Mtb UGM inh -3, RecA intein inh 33*, GDH-TPI counter 7 and Mtb bLac sens 98.
Screening CSc1nc2nccc(/C=C\c3ccccc3)n2n1 returned FBA Mtb inh -2, Rv3671c protease -3, Mtb UGM inh -1, RecA intein inh 2, GDH-TPI counter 31* and Mtb bLac sens 13.
For Cc1cccc(Cn2ncc(Cl)c(Cl)c2=O)c1 the results were FBA Mtb inh -2, Rv3671c protease -4, Mtb UGM inh -1, RecA intein inh 55*, GDH-TPI counter 1 and Mtb bLac sens 98.
`CNc1ccccc1C(=O)OC(C)C(=O)Nc1ccc(Cl)cn1` (stereo unspecified) gave FBA Mtb inh 112*, Rv3671c protease -8, Mtb UGM inh 1, RecA intein inh -8, GDH-TPI counter 22 and Mtb bLac sens inconclusive.
`CC[C@@]1(C(=O)OC)N[C@H](CN(C)C(=O)Nc2ccc(F)cc2)[C@@H]2C(=O)N(C)C(=O)[C@@H]21` gave FBA Mtb inh -1, Rv3671c protease 1, Mtb UGM inh -3, GDH-TPI counter -2 and Mtb bLac sens 5.
Screening CC(C)c1ccc(C2C3CSCC=C3C(C#N)=C(N)C2(C#N)C#N)cc1 (stereo unspecified) returned Rv3671c protease -12, Mtb UGM inh 2, RecA intein inh 36* and Mtb bLac sens 6.
Screening C=CC(C)(C)c1[nH]cnc1/C=C1\NC(=O)C(C(C)C)NC1=O (stereo unspecified) returned FBA Mtb inh 5, Rv3671c protease 3, Mtb UGM inh -3, RecA intein inh -1, GDH-TPI counter 32* and Mtb bLac sens -3.
Screening CCC(ONc1ccccc1C(F)(F)F)(C(=O)NN(C)C)c1ccccc1 (stereo unspecified) returned FBA Mtb inh 1, Rv3671c protease -5, Mtb UGM inh -2, GDH-TPI counter 0 and Mtb bLac sens 28.
For Cc1ccc2nc(-c3ccccc3N)[nH]c2c1 the results were FBA Mtb inh active, Rv3671c protease 0, Mtb UGM inh -1, RecA intein inh -41, GDH-TPI counter 6 and Mtb bLac sens 3.
For COCc1cc(C)n(CC(=O)Nc2ccc3c(c2)OCO3)c(=O)c1C#N the results were FBA Mtb inh 0, Rv3671c protease 3, Mtb UGM inh -3, RecA intein inh -5, GDH-TPI counter 32* and Mtb bLac sens 0.
Screening COc1ccc(NC(=O)C2C3C=CC4(O3)C2C(=O)N(CCN2CCCCC2C)C4C(=O)NC2CCCCC2)cc1 (stereo unspecified) returned FBA Mtb inh 1, Rv3671c protease -4, Mtb UGM inh -1, GDH-TPI counter 1 and Mtb bLac sens -4.
`COc1ccc(C(C)NC(=O)c2ccncc2)cc1` (stereo unspecified) gave FBA Mtb inh 2, Rv3671c protease -2, Mtb UGM inh 0, RecA intein inh 1, GDH-TPI counter 7 and Mtb bLac sens 2.
CC1(C(=O)NCc2cccs2)Cc2c(-c3ccccc3)ccnc2O1 (stereo unspecified) was read as FBA Mtb inh 3 and GDH-TPI counter 0.
Cc1cccn2cc(-c3ccc(S(=O)(=O)N4CCOCC4)cc3)nc12 was read as FBA Mtb inh 187*, Rv3671c protease 3, Mtb UGM inh 3, RecA intein inh 2, GDH-TPI counter 18 and Mtb bLac sens -20.
Cc1cc(O)c(C(C)C)cc1N=Cc1ccc(N(C)C)cc1 was read as FBA Mtb inh -1 and GDH-TPI counter 46*.
Screening COCCCn1c(=O)/c(=C\c2cccc(OC)c2OC)s/c1=C(/C#N)C(=O)Nc1ccc(C(=O)O)cc1 returned FBA Mtb inh -2, Rv3671c protease -19, Mtb UGM inh 2, RecA intein inh -2 and GDH-TPI counter 40*.
`Cc1ccc(-n2c(C)nnc2SCC(=O)N(C)c2c(N)n(Cc3ccccc3)c(=O)[nH]c2=O)cc1` gave FBA Mtb inh -1, Rv3671c protease -9, Mtb UGM inh -1, GDH-TPI counter 1 and Mtb bLac sens -5.
For CC[n+]1c(/C=C(\C)Nc2ccccc2)sc2ccccc21 the results were FBA Mtb inh 1, Rv3671c protease -8, Mtb UGM inh 2, GDH-TPI counter 31* and Mtb bLac sens -6.
`Cc1ccc2c(c1)-c1nc3ccccc3cc1C2=NC1CCCCC1` gave FBA Mtb inh 4, Rv3671c protease -17, Mtb UGM inh 1, GDH-TPI counter 7 and Mtb bLac sens 0.
N#C/C(=N\Nc1ccccc1)C(N)=S was read as FBA Mtb inh -7, Rv3671c protease 15, Mtb UGM inh 1, RecA intein inh 7, GDH-TPI counter 31* and Mtb bLac sens 34.
Screening COc1ccc(/C=C2\N=C(c3ccc(C)cc3)OC2=O)cc1 returned FBA Mtb inh 0, Rv3671c protease 5, Mtb UGM inh 1, RecA intein inh 0, GDH-TPI counter 7 and Mtb bLac sens 99.
CCC(=O)Nc1nnc(/C=C/c2ccc(OC)cc2)s1 was read as FBA Mtb inh -12, Rv3671c protease 8, Mtb UGM inh 0, RecA intein inh -2, GDH-TPI counter 43* and Mtb bLac sens 1.
`O=C(/C=C/[C@H]1O[C@@H](n2ccc(=O)[nH]c2=O)[C@H](O)[C@@H]1O)NCc1cccnc1` gave FBA Mtb inh 1.
For Cn1c(/C=C/c2ccccc2)nc2ccccc2c1=O the results were FBA Mtb inh 5, Rv3671c protease 1, Mtb UGM inh -1, RecA intein inh 0, GDH-TPI counter 22 and Mtb bLac sens -2.
